This note sets out measurements from PubChem BioAssay (EPA / NIEHS).

Inconclusive results are not listed. Active and inactive are the calls of the source. Rule for the calls: active = hit-call score of the fitted dose curve at least 0.9, where 1 is the maximum; inconclusive = response in the unintended direction; inactive = score below 0.9.

Usually AC50 stands for the concentration giving half of the maximal activity seen.

The nature of this experiment: ACEA_ER_AUC_viability: ACEA Biosciences xCELLigence Real-Time Cell Analysis on Estrogen Receptor Agonism for Viability (AID 2283782).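 Note: hit means loss of impedance signal meaning reduced cell growth or viability.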 A digest of the protocol: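 Continuous-exposure impedance cell analysis uses T-47D cells in charcoal-stripped serum, eight 1:4 dilutions topping at 100 uM final, biological duplicate. Area under the growth curve at 80 h is fitted against DMSO baseline.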
As to `Cc1ccc2c(c1N)C(=O)c1ccccc1C2=O`, the compound was classed as inactive. For the compound `CCCCc1ccc(O)cc1`, the concentration at half-maximal activity (AC50) is 82.5 µM (active).

As to `CCOP(=O)(O)C(N)=O`, the outcome was inactive. As to `COP(=O)(CCC(=O)NCO)OC`, the AC50 was 56.8 µM (active). In the case of `COC(N)=O`, the compound was called inactive. In the case of `CCCN(CCC)c1c([N+](=O)[O-])cc(C(C)C)cc1[N+](=O)[O-]`, the AC50 is 87.3 µM (active). On to `O=C(O)C(F)(F)OC(F)(F)C(F)(F)OC(F)(F)C(=O)O`, for which the compound was called inactive.

Consider `N#Cc1c(-c2ccc(Cl)cc2)[nH]c(C(F)(F)F)c1Br`, for which the concentration at half-maximal activity (AC50) was 6.72 µM (active). Same read-out and setting: the value for `Cc1cc(C)c(C(=O)P(=O)(c2ccccc2)c2ccccc2)c(C)c1` was 73.1 µM (active).

For `CCCCOCC1CO1` (stereo not drawn), the compound was called inactive.

In the case of `CC(Cc1ccc(OCC(=O)O)cc1)NCC(O)c1csc(C(F)(F)F)n1` (stereo not drawn), the compound was classed as inactive. Still for that read-out and setting: the value for `O=S(=O)(F)C(F)(F)C(F)(F)C(F)(F)C(F)(F)C(F)(F)C(F)(F)C(F)(F)C(F)(F)F` was “inactive”. `CC1=C(C(=O)Nc2ccccc2)S(=O)(=O)CCO1`: the half-maximal activity concentration (AC50) is 28.6 µM (active). On the same count and under the same terms, the value for `CC(Cl)CN(C)C` (stereo not drawn) was 34.9 µM (active). `O=C(O)CF`: the call was inactive. Regarding `Cc1c([N+](=O)[O-])cc2c(c1[N+](=O)[O-])C(C)(C)CC2(C)C`, the AC50 is 82.3 µM (active). Consider `Cc1ccc([N+](=O)[O-])cc1C`, for which the compound was called inactive.

Turning to `FC(F)(F)C(F)(C(F)(F)F)C(F)(F)C(F)(F)CC1CO1` (stereo not drawn), the result was inactive. For the compound `CCOP(=S)(OCC)SCSc1ccc(Cl)cc1`, the concentration at half-maximal activity (AC50) is 27.9 µM (active). `Nc1cc2c3c(c1)C(c1ccccc1)=N[C@@H](NC(=O)c1cccnc1)C(=O)N3CC2`: the compound was called inactive.

`CC(O)C#N` (stereo not drawn): the half-maximal activity concentration (AC50) was 50 µM (active). As for `Cn1[nH]nnc1=S`, the compound was called inactive. Still for that read-out and setting: the value for `Nc1ccc([N+](=O)[O-])cc1Cl` was “inactive”; that for `CCOP(=S)(OCC)SCn1nnc2ccccc2c1=O` was “inactive”; that for `COP(=O)(O)OC` was “inactive”. As to `CCOP(=S)(OCC)SCS(=O)(=O)CC`, the result was inactive. On the same count and under the same terms, the value for `Nc1ccc(Sc2ccc(N)cc2)cc1` was “inactive”.

On to `Oc1ccc(I)cc1`, for which the AC50 was 73.7 µM (active). Same read-out and setting: then `O=S1(=O)OCC2C(CO1)C1(Cl)C(Cl)=C(Cl)C2(Cl)C1(Cl)Cl` (stereo not drawn), with 83 µM (active). For `CSC(C)(C)C=NO`, the call was inactive. On the same count and under the same terms, the value for `O=C(O)C(F)(F)OC(F)(F)C(F)(F)OC(F)(F)F` was “inactive”. Same read-out and setting: then `CCCCN(CCCC)N=O`, with “inactive”. Consider `N#Cc1ccc(O)cc1`, for which the compound was called inactive.

As to `O=C(CBr)OCc1ccccc1`, the compound was called inactive. Same read-out and setting: then `COCCOCCO`, with “inactive”. Regarding `N#C/C=C/c1ccccc1`, the half-maximal activity concentration (AC50) is 50 µM (active). As for `CC(O)C(F)(F)C(F)(F)F` (stereo not drawn), the result was inactive.

Consider `CC(C)(C)c1ccccc1OP(=O)(Oc1ccccc1)Oc1ccccc1`, for which the result was inactive.
